In PubChem BioAssay AID1578 (Sanford-Burnham Center for Chemical Genomics, 2009):
Out of some 290,000 compounds screened, about 3,000 (1%) were called active. Rule as the data show it: active = inhibition mostly above about 36% (no sharp cut-off); inactive = mostly below about 34%. The full list was thinned out, with actives kept by preference.

Assay: NOD1 signaling inhibitors, primary screen, cell-based, luminescence, uHTS (AID 1578);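 also: HEK-293T reporter cells stimulated with the NOD1 agonist gamma-tri-DAP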
Conditions: NOD1-driven NF-kB luciferase reporter cells, at 4 µM, active compounds read high

inhibition, inactive:
O=C(NCc1ccccc1)C1COc2ccccc2O1 (configuration not stated) -48.6%
Cc1ccc(C(=O)CSc2nnc(-c3ccccc3N)n2C)cc1C -30.8%
CC(=O)Nc1nc(C)c(-c2csc(Nc3cccc(C(C)=O)c3)n2)s1 3.5%
C=CCC(=O)NC1CCCc2c1cnn2-c1cc(F)cc(F)c1 (configuration not stated) 6.1%
O=C(CN1CCCCC1)Nc1cccc(Oc2ccccc2)c1 -5.2%
N#C/C(=C(/O)COC(=O)c1ccc(O)cc1)c1nc2ccccc2[nH]1 -5.6%
COc1ccccc1N(CC(=O)Nc1ccccc1C)S(C)(=O)=O -26.9%
N#CCS(=O)(=O)c1ccccc1 -5.7%
c1ccc(CN2C3=NCCCN3c3ccccc32)cc1 -21.5%
CC(NC(=O)OC1CCCCC1)N1C(=O)C2C3C=CC(C3)C2C1=O (configuration not stated) -1.3%
COc1c(Cl)cc(Cl)cc1C(=O)Nc1ccc(NC(C)=O)cc1 -17.9%
Cc1ccc2c(Cl)cc(Cl)c(OCC(=O)NC(=O)NCc3ccco3)c2n1 -16.8%
CCNC(=S)N/N=C/c1cn(Cc2ccc(F)cc2)c2ccccc12 10.8%
CCN1C(=O)/C(=C/N(C(C)=O)c2ccccc2)N(c2ccccc2)C1=S 11.4%
COc1ccccc1N1CCN(C2CCCN(C(=O)CCC(C)=O)C2)CC1 (configuration not stated) -21%
C=CC(=O)NC(C)(C)Cc1ccccc1 1.5%
Cc1ccc(CSC2=NCCN2S(=O)(=O)c2ccccc2)cc1 -6%
CCCc1nnc(NC(=O)CCC(=O)N2CCN(Cc3cc(F)ccc3OC)CC2)s1 -10.4%
O=C(NC1CCCCC1)N1CCCC(CNS(=O)(=O)Cc2ccccc2)C1 (configuration not stated) -23.7%
CCOc1ccc2nc(SC3CC(=O)N(c4ccc(OC)cc4)C3=O)sc2c1 (configuration not stated) 15.3%
Cc1ccc(S(=O)(=O)n2cc(-c3ccccc3)c(N)n2)cc1 -4.9%
CCOc1ccc(NC(=O)C2CCCN(S(=O)(=O)c3cnc[nH]3)C2)cc1 (configuration not stated) -9.3%
O=C(Nc1ccc2oc(-c3cccnc3)nc2c1)c1ccc(Br)o1 -16.5%
Cc1noc(C)c1CSc1cc(C)c2ccccc2n1 -32.2%
Cc1ccccc1C(=O)OCc1cnc(Cl)s1 -8.8%
Cc1c(-c2ccccc2)sc2nc[nH]c(=S)c12 -35.9%
COc1ccc(-c2[nH]c(-c3ccc(Cl)cc3)nc2SCC(=O)Nc2nccs2)cc1 -3.8%
Cc1ccc(Sc2ccc(NC(=O)CCl)cc2)cc1C 21.2%
O=C(N/N=C/C(Br)=C/c1ccccc1)c1cccnc1 10.1%
CN1CCN(C(=S)SCC(=O)Nc2nc(-c3ccccc3)c(-c3ccccc3)o2)CC1 -3.5%
C=CCNc1sc(C(=O)c2ccccc2)c(N)c1-c1nc2ccccc2s1 -19.4%
O=c1[nH]c([N+](=O)[O-])nn1C(c1ccccc1)c1ccccc1 6.5%
Cc1cccc(Cn2c(O)c(N=NC(=S)Nc3ccccc3F)c3ccccc32)c1 14.6%
O=C(CSc1nc(-c2ccncc2)nn1CC(=O)N1CCCCC1)NC1CCCC1 -4%
Cc1cccc(Nc2nc(N)nc(CN3CCN(C)CC3)n2)c1 -6.7%
CC1=C(C(=O)N2CCOCC2)C(c2ccc(-c3ccccc3)cc2)NC(=S)N1 (configuration not stated) -25.1%
COc1ccc(-c2cc(C(=O)NCC3CCCO3)c3cc(C(C)C)ccc3n2)cc1 (configuration not stated) -1.8%
Cc1ccccc1NC(=O)c1ccc(-c2ccc(Cl)cc2Cl)o1 -41.4%
CCOC(=O)CCCCCN(Cc1ccccc1)S(=O)(=O)c1ccc([N+](=O)[O-])cc1 -22.1%
CCOC(=O)C1CCCN(C(=O)CCNS(=O)(=O)c2cc(Br)cnc2N)C1 (configuration not stated) -11.8%
Cc1cc(=O)[nH]c(N=N/C(=N/Nc2ccccc2C)c2ccccc2)n1 45.2%
Cc1ccc(C(C)NC(=S)NCc2ccc(F)cc2)cc1C (configuration not stated) -16.4%
Cc1ccc(NS(=O)(=O)c2cn(C)c(=O)n(C)c2=O)cc1C -34.3%
O=C(N/N=C/c1ccc(OC(=O)c2ccccc2)cc1)c1cccnc1 -4.5%
O=C(O)c1ccc(-c2nc3ccccc3[nH]2)cc1 -38.1%
COc1ccc2c(c1)C=C(CN1CCC(CO)(CCc3ccccc3)CC1)CO2 -10%
O=C(COc1ccccc1Cl)NCCCNC(=O)c1cnccn1 27.3%
Cc1ccc(CN2C3CCCC2CC(NC(=O)c2ccc(F)cc2)C3)cc1 (configuration not stated) -0.1%
COC(=O)/C(=N/Nc1ccccc1)N1CCCc2ccccc21 -10.5%
CCOC(=O)c1c(C)[nH]c(C)c1C(=O)CSc1nc2ccccc2c(=O)n1-c1ccc(C)cc1 -25.1%
Oc1ccc(N=Nc2ccc3c(c2)OCCO3)c(O)c1 -2.2%
Cc1cc(C)nc(N/N=C/c2ccccc2OCc2ccccc2)n1 -24.5%
C/C(=N\Nc1cc(C(F)(F)F)ccc1Cl)c1ccccc1O 15.7%
CCCCCCc1cc2cc(C(=O)Nc3ccc(OC)cc3)c(=O)oc2cc1O -7.5%
Cc1cc(C(=O)NCCc2ccccc2)c2cc(F)ccc2n1 1.9%
COc1cc(/C=C/C(=O)Nc2nc3ccc(S(=O)(=O)N(C)C)cc3s2)cc(OC)c1OC 28.3%
Cc1oc(-c2ccccc2Cl)nc1CSc1nc2c(c(=O)[nH]1)CCC2 34%
O=[N+]([O-])c1cccc(Nc2nc(Cl)nc(Cl)n2)c1 14.4%
Cc1ccccc1-c1ccc(=O)n(CC(=O)Nc2ccc(-n3cnnn3)cc2)n1 -5.3%
COc1ccccc1N1CCN(CCC(=O)Nc2cccc(Cl)c2)CC1 -7.2%
CCCCN1CN(S(=O)(=O)c2ccc(OC)cc2)c2nc3ccccc3nc21 -13.8%
Cc1noc(-c2ccccc2)c1NC(=O)Nc1ccccc1 2%
c1ccc2c(c1)OCC(c1nn3c(Cn4nnc5ccccc54)nnc3s1)O2 (configuration not stated) -10.7%
CCCCn1c2c(c(=N)c3ccccc31)CCC2 -6.7%
Cc1ccc2oc(C(=O)N(CCO)Cc3ccccc3)c(C)c2c1 -6.1%
Cc1ccc(C(=O)NCc2nnc(SCC(=O)NC(C)c3ccccc3)n2C)cc1 (configuration not stated) -35.4%
Cc1cccc(Oc2ccc(N)cc2)c1 -25.9%
CCOC(=O)C1(CC)NC(c2ccc(OC)c(OC)c2)C2C(=O)N(c3cccc(C(C)=O)c3)C(=O)C21 (configuration not stated) -2.3%
COc1cccc(CC(=O)n2nc(N)c3cc4ccc(OC)cc4nc32)c1 3.9%
O=C(O)CSCC(=O)N1CCN(S(=O)(=O)c2ccccc2)CC1 -20.2%
Cc1[nH]n(-c2ccc(Br)cc2)c(=O)c1/C=N/NC(=O)c1ccccc1 69%
CCCCn1c(O)c(N=NC(=O)c2ccncc2)c2cc(Br)ccc21 46.8%
CN1C(=O)/C(=C/c2cccc(Cl)c2)Sc2ccc(C(=O)NCc3cccnc3)cc21 4.4%
COc1ccc(-n2c(Cc3cccn3C)nnc2SCC(=O)Nc2ccccc2OC)cc1 55%
Nc1ccccc1Nc1ccccc1 48.8%
Cc1cccc(NC(=S)NCCC(c2ccccc2)c2ccccc2)c1 7.2%
O=C1/C(=C/c2cccc([N+](=O)[O-])c2)CSc2ccc(Cl)cc21 -12%
COc1ccc(OCc2cc(C(=O)N(C)Cc3nnc(C)o3)no2)c(Cl)c1 -5.8%
CC(C)Cc1ccc(CN2CCC(n3nccc3NC(=O)C3CCCC3)CC2)cc1 -7.7%
O=C1/C(=C\c2cccc(O)c2O)SC(=S)N1Cc1ccccc1 -20.4%
CCN1CCCC1CNC(=O)C(=O)NC (configuration not stated) -17.4%
CC(C)Cn1c(N)c(C(=O)COC(=O)C2CCCCC2)c(=O)n(C)c1=O 0.4%

inhibition, active:
Nc1c(N2CCN(c3ccccc3)CC2)c2ccccc2oc1=O 60.8%
Cc1ccc(C(C)C)c(OC/C(O)=C(\C#N)c2nc3ccccc3[nH]2)c1 36.3%
COc1ccc2cc(CCl)c(Cl)nc2c1 70.1%
COc1ccc(C2C(C#N)=C(N)Oc3c2c(C)nn3-c2ccccc2)cc1Cn1nc(C)c([N+](=O)[O-])c1C (configuration not stated) 85%
CC(C)c1ccc2c(c1)c(SC(C)(C)C)c(CC(C)(C)C(=O)O)n2Cc1ccc(Cl)cc1 37.3%
CCOC(=O)c1c(C)[nH]c2c1-c1ccccc1C(=O)C2=O 106%
COc1ccc(-c2csc(N3CCN(c4cc(C)nc5ccccc45)CC3)n2)cc1OC 54.5%
Cc1ccc(C)c(OC(=O)c2ccncc2)c1 54.5%
O=C(Cn1c(=O)oc2cc(S(=O)(=O)N3CCCC3)ccc21)Nc1cccc(C(F)(F)F)c1 58%
CCSC1=NN2CCS(=O)(=O)N=C2S1 44.5%
CS(=O)(=O)c1ccc(C(=O)NCCN2C(=O)S/C(=C\c3cccnc3)C2=O)cc1[N+](=O)[O-] 93.4%
O=S(=O)(CC(CN1CCCC1)N1CCCC1)c1ccc2ccccc2c1 (configuration not stated) 51.2%
CCOC(=O)C(=Cc1ccc(-n2ccnc2)cc1)C(=O)OCC 45.8%
c1cc2c(cc1C1=NNC(=NC3CC3)SC1)OCCO2 96.6%
Cc1cc(C)c2c(N)c(C(=O)c3ccc(Cl)cc3Cl)sc2n1 81.7%
